Source: PubChem BioAssay (NCATS)
Inconclusive results are not listed. The source made the active and inactive calls. Unless noted, calls follow the shape of the dose curve; as a rule, active = well fitted curve in either direction with a large enough effect (not every such curve was filed as active); inconclusive = small, poorly fitted or top-dose-only effect, or another doubt; inactive = flat fitted curve, though single readings scatter.

How the values were obtained:
[1] = molecular target: Lysosomal acid glucosylceramidase (Homo sapiens) (UniProt P04062); experiment: Glucocerebrosidase-p2 (AID 348; in the data active = potency below about 10 µM; also: potency is read from the fitted curve at half-maximal effect); settings: purified GBA, blue fluorogenic substrate, 40 min
Chain of Lysosomal acid glucosylceramidase (Homo sapiens) (P04062 whole entry, looked up): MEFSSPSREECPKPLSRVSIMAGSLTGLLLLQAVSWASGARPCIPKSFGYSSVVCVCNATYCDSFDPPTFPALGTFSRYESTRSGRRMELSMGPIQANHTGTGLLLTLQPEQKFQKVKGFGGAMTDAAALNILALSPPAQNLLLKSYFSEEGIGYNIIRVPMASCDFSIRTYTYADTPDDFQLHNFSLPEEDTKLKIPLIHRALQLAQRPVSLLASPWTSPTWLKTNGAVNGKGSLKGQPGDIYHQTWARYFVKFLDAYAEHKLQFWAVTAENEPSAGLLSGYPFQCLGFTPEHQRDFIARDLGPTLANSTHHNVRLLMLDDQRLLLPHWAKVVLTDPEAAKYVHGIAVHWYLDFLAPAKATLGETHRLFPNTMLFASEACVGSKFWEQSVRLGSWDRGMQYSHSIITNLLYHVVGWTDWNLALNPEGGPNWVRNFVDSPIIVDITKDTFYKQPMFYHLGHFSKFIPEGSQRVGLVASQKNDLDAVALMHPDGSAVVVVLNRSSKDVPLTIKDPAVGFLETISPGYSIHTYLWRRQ
Summary of the method: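 Compounds titrated from 0.6 nM upwards against 0.2 nM enzyme in pH 5.9 citric acid/KH2PO4, taurocholate, tween-20; blue fluorogenic substrate 80 uM, 40 min room temperature, stopped and read Ex 365/Em 440 for AC50.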

[2] = AP1 Signaling Pathway (AID 357); settings: ME-180 AP-1-bla reporter, EGF-induced, beta-lactamase ratio, 5 h; at 7.69 µM (top of the series) unless noted;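 also: ME-180 reporter cells stimulated with EGF at its EC50 level; % is scaled to controls: 0 for no effect and ±100 for the full control effect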
Summary of the method: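 First, ME-180 AP-1-bla cells were cultured overnight at 37 °C in low-serum Opti-MEM. Next, titrated compounds with EC50 EGF were incubated 5 hours. Finally, CCF4 was added for 2.5 hours and the 460/530 nm ratio recorded.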

[3] = Stat Signaling Pathway (AID 446); settings: ME-180 SIE beta-lactamase reporter, IL-6 stimulated, 5 h; at 7.69 µM (top of the series) unless noted;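 also: ME-180 cervical cancer cells given 40 pM IL-6 alongside compound; SIE-controlled beta-lactamase reporter measured as 460/530 nm FRET emission ratio; % is scaled to controls: 0 for no effect and ±100 for the full control effect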
Summary of the method: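 IL-6/STAT signaling read in ME-180 cells via an SIE beta-lactamase reporter. Stimulus was 40 pM IL-6 (its AC50) for 5 hrs, so both activation and inhibition register.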

[4] = molecular target: Glucocorticoid receptor (Homo sapiens) (UniProt P04150); experiment: GR-GFP Redistribution (AID 450;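 active = compounds whose dose series gives a full or clear partial fitted curve of increased nuclear translocation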; also: potency is read from the fitted curve at half-maximal effect); settings: U2OS GR-GFP nuclear translocation, laser cytometry, 2 h
Chain of Glucocorticoid receptor (Homo sapiens) (P04150 whole entry, looked up, the tested form may be a part): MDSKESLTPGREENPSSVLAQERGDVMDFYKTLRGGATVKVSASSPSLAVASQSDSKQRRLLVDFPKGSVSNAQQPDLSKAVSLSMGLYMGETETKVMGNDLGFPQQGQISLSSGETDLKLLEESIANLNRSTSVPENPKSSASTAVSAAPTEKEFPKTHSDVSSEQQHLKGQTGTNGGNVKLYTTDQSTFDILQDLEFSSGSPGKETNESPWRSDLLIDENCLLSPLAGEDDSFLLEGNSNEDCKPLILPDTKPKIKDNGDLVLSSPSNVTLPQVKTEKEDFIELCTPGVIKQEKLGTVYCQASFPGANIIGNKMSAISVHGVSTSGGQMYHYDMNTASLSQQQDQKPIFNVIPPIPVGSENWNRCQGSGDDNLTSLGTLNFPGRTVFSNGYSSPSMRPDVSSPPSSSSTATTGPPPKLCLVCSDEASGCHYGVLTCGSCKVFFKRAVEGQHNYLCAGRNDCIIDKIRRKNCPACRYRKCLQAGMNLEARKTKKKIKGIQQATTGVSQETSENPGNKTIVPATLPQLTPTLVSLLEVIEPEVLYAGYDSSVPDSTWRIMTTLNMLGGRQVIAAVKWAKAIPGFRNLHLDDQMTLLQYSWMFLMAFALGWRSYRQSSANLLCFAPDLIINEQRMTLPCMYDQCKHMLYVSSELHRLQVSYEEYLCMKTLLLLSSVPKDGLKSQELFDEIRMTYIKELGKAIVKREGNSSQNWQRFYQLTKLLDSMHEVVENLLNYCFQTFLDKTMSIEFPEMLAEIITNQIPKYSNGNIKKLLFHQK

[5] = molecular target: Glucocorticoid receptor (Homo sapiens) (UniProt P04150); experiment: GR-EFC Redistribution (AID 451; calls by dose curve; also: potency is read from the fitted curve at half-maximal effect); settings: CHO-K1 GR-EFC translocation, beta-gal luminescence, 2 h
Summary of the method: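 CHO-K1 cells expressing nuclear EA and GR-ED fragments of b-gal; compounds titrated up to 46 uM final, 2 h at 37 C. GR nuclear translocation read as complemented b-gal luminescence after 1 h RT detection.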

[6] = molecular target: Mitogen-activated protein kinase 10 (Mus musculus) (UniProt Q61831); experiment: JNK3 AlphaScreen Assay (AID 530); settings: JNK3 lysate, c-Jun phosphorylation; series mostly up to 57.1 µM;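 also: kinase came from lysate of stimulated human HepG2 cells; signal reports phosphorylation of biotinylated GST-cJun 1-79 at Ser73 with 10 µM ATP; % is scaled to controls: 0 for no effect and ±100 for the full control effect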
Summary of the method: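 qHTS format: compounds tested as titrations against IL-1beta/TNF-alpha-activated HepG2 lysate JNK3 with biotin-GST-cJun substrate and 10 uM ATP at room temperature. Loss of anti-phospho-cJun AlphaScreen signal indicates inhibition.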

[7] = molecular target: 3',5'-cyclic-AMP phosphodiesterase 4B (Homo sapiens) (UniProt Q07343); experiment: qHTS Assay for Inhibitors of PDE-IV (AID 607; active = well fitted activation curve with a large enough effect in the main read-out, with a control signal flat, not every such curve was filed as active; also: % of control where 0% means no effect); settings: HEK293 ACTOne CNG channel cells, membrane potential fluorescence; series mostly up to 22.9 µM
Chain of 3',5'-cyclic-AMP phosphodiesterase 4B (Homo sapiens) (Q07343 whole entry, looked up): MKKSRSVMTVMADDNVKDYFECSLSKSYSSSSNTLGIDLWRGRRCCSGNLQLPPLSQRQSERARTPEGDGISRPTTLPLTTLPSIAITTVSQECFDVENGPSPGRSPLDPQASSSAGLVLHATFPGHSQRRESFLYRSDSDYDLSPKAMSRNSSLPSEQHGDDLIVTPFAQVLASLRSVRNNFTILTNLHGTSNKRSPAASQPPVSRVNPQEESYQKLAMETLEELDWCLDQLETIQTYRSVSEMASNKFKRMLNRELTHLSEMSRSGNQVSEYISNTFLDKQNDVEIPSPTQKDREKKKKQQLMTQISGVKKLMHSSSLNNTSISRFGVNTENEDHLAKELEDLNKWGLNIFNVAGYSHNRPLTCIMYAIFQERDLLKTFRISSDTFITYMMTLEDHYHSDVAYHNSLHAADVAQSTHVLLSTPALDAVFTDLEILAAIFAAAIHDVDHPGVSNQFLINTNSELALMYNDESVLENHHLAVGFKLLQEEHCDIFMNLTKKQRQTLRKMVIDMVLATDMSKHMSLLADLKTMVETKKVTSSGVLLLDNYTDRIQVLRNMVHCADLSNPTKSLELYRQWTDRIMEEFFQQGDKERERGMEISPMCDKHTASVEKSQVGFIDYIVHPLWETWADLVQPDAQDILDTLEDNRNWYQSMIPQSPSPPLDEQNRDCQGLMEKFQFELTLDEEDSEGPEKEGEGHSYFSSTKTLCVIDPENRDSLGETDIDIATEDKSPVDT
Summary of the method: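 Live HEK293 cells with a modified cyclic nucleotide-gated (CNG) channel report intracellular cAMP via membrane-potential dye fluorescence (ex 535/em 590 nm). Endogenous PDE-IV was targeted. Compounds were tested at up to 22.9 uM final; RO 20-1724 100 uM served as control.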

[8] = Confirmation and Secondary Assay for Modulators of Hemoglobin Beta Chain Splicing at IVS2 654 locus (AID 910; active = well fitted curve in the direction sought with a large enough effect; an effect the other way counts as inactive or inconclusive;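 also: HeLa cells stably carrying EGFP split by mutant beta-globin IVS2-654 intron; % of control where 0% means no effect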); settings: HeLa EGFP-654 splicing reporter, GFP fluorescence, 48 h; series mostly up to 38.3 µM
Summary of the method: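 HeLa cells stably expressing EGFP interrupted by β-globin IVS2-654 intron, seeded overnight in Opti-MEM/2% FCS, then treated 2 days at 37 °C. Restored splicing read as total peak GFP intensity per well by laser scanning cytometry (488 nm excitation, 500–520 nm emission); 500 nM antisense PNA as control.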

[9] = Confirmation and Secondary Assay for Modulators of Hemoglobin Beta Chain Splicing at IVS2 705 locus (AID 930; active = well fitted curve in the direction sought with a large enough effect; an effect the other way counts as inactive or inconclusive;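 also: HeLa cells stably expressing the EGFP-705 splicing reporter; GFP fluorescence per well restored by corrected splicing of the IVS2-705 intron in EGFP; % of control where 0% means no effect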); settings: HeLa EGFP-705 splicing reporter, GFP fluorescence, 48 h; series mostly up to 38.3 µM
Summary of the method: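 Assay measures total GFP intensity per well in HeLa EGFP-705 cells after 2 days with compound; mis-splicing normally truncates EGFP, so fluorescence indicates corrected splicing.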

[10] = qHTS Assay for Lipid Storage Modulators (AID 1519; calls by dose curve); settings: Drosophila S3 cells, BODIPY lipid droplet/cell ratio, laser cytometry, cells loaded with oleic acid; for activity change, negative = inhibition: at 57.5 µM (top of the series)
Summary of the method: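 Cells seeded at 5,000 per well were treated with compounds over a concentration series and loaded with oleic acid (400 uM, as added). Lipid droplet fluorescence (488 nm excitation, 500-530 nm channel) was read by laser-scanning cytometry and normalized to 20 uM Triacsin C.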

[11] = molecular target: Ubiquitin carboxyl-terminal hydrolase 1 (Homo sapiens) (UniProt O94782); experiment: Inhibitors of USP1/UAF1: Pilot qHTS (AID 504865; active = well fitted curve in the direction sought with a large enough effect; an effect the other way counts as inactive or inconclusive;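 also: rhodamine fluorescence freed from ubiquitin-rhodamine substrate followed over time; top concentration of the series differs between compounds; % is scaled to controls: 0 for no effect and ±100 for the full control effect; nearly all actives have a fitted effect of over 35% in size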); settings: purified USP1/UAF1, Ub-rhodamine cleavage fluorescence; series mostly up to 54.9 µM
Chain of Ubiquitin carboxyl-terminal hydrolase 1 (Homo sapiens) (O94782 whole entry, looked up): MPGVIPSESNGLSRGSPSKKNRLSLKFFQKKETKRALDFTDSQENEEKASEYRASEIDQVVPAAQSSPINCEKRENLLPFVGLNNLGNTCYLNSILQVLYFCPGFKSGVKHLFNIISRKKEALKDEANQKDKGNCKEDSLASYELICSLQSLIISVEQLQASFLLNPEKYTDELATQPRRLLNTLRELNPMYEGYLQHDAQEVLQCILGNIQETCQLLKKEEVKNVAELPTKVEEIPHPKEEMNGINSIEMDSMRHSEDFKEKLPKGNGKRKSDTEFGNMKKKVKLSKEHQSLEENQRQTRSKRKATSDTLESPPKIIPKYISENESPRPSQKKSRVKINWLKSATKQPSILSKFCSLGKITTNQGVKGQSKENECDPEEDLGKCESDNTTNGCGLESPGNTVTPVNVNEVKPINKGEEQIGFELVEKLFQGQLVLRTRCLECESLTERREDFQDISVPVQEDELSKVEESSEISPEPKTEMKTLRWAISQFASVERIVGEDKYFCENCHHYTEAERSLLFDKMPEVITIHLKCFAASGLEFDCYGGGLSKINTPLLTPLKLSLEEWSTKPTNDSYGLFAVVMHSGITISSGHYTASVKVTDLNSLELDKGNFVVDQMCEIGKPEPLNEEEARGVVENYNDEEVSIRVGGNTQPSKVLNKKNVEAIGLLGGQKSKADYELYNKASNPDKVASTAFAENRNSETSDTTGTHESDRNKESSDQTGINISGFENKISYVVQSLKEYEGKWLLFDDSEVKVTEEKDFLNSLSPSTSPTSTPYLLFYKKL
Summary of the method: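 USP1/UAF1 complex at 1 nM preincubated 15 min at room temperature with compound, then Ub-Rho substrate added at 150 nM final. Fluorescence (480/540 nm) read kinetically in 50 mM HEPES pH 7.8, 0.5 mM EDTA, 1 mM TCEP, 0.1 mg/ml BSA, 0.01% Tween-20.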

[12] = Primary qHTS for small molecule stabilizers of the endoplasmic reticulum resident proteome: Secreted ER Calcium Modulated Protein (SERCaMP) assay (AID 1508630; active = well fitted curve in the direction sought with a large enough effect; an effect the other way counts as inactive or inconclusive; also: % is scaled to controls: 0 for no effect and ±100 for the full control effect); settings: SH-SY5Y GLuc-SERCaMP (Gaussia luciferase released on ER calcium loss) secretion, thapsigargin, luminescence; series mostly up to 38.4 µM
Summary of the method: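 GLuc-SERCaMP-expressing SH-SY5Y cells, pretreated 16 h with compound, are challenged with thapsigargin to empty ER calcium stores; after 4 h, coelenterazine is added directly to the medium and luminescence is imaged.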

[13] = NFAT Signaling Pathway (AID 444); settings: Jurkat NFAT-bla M1, carbachol, beta-lactamase ratio, 5 h; at 7.69 µM (top of the series) unless noted
Summary of the method: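 Jurkat cells with NFAT-driven β-lactamase reporter and co-expressed M1 receptor, stimulated with carbachol (final 1 uM, ~EC50), compound titration, 5 h at 37 °C. CCF4 loaded 1 h at RT; 460/530 nm ratio gave %activity and AC50.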

[14] = qHTS Assay for Identification of Small Molecule Agonists for Hypoxia Response Element Signaling Pathway (AID 914; active = well fitted activation curve with a large enough effect in the signal ratio, with a control signal flat, not every such curve was filed as active; the % refers to the signal ratio; also: % of control where 0% means no effect); settings: ME-180 (cervical carcinoma) HRE-bla reporter, beta-lactamase ratio, CoCl2, 17 h; activation: stronger effect = higher value
Summary of the method: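 Compounds in a titration series were added to ME-180 reporter cells alongside an EC50 level of CoCl2. After 17 hours, beta-lactamase activity was read as the 460nm/530nm emission ratio of CCF4, giving AC50 values.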

[15] = molecular target: Cytochrome P450 3A4 (Homo sapiens) (UniProt P08684); experiment: qHTS Assay for Activators of Cytochrome P450 3A4 (AID 885; active = well fitted curve in the direction sought with a large enough effect; an effect the other way counts as inactive or inconclusive; also: nearly all actives have a fitted effect of over 65% in size); settings: recombinant CYP3A4, Luciferin-PPXE luminescence, 60 min; series mostly up to 57.1 µM
Chain of Cytochrome P450 3A4 (Homo sapiens) (P08684 whole entry, looked up): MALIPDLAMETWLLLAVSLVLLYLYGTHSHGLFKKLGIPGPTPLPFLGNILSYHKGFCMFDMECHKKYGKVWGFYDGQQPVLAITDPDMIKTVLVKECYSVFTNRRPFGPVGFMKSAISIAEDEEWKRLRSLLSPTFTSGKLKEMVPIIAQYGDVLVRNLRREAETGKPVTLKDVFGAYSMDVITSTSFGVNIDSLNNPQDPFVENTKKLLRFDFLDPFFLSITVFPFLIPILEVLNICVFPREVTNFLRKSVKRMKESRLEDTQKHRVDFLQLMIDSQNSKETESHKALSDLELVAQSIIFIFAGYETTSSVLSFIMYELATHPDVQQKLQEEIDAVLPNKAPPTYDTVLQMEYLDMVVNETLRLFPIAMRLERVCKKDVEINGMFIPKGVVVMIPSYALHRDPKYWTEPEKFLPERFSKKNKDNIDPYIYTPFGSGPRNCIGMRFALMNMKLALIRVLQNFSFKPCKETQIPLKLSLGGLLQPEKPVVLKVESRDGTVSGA
Summary of the method: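 Quantitative HTS format: compounds preincubated with 20nM human CYP3A4 and Luciferin-PPXE substrate at KM, reaction started by NADPH regeneration, stopped after 60 min, luciferase luminescence read 20 min later.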

[16] = measured here: cell count channel max response
[17] = measured here: lipid channel max response

COc1ccc2[nH]cc(CCNc3nc(-c4cccc(NS(C)(=O)=O)c4)nc4ccccc34)c2c1
-14.6%: max response [10, 16]
-4.03%: max response [10, 17]
inactive: Potency [1] > 11.4 µM | activity change, negative = inhibition [2] -29.4% | activity, negative = inhibition [3] -28.4% | Potency [4] > 46 µM | Potency [5] > 46 µM | Potency [6] | Potency [7] | Potency [8] | outcome [9] | activity change, negative = inhibition [10] 8.36% | Potency [11] | outcome [12]

COc1ccccc1CN1CC[C@@]2(CCCN(C(=O)c3ccncc3)C2)C1
14.1%: max response [10, 17]
inactive: Potency [1] > 11.4 µM | activity change, negative = inhibition [2] -11.5% | activity change, negative = inhibition [13] 3.54% | activity, negative = inhibition [3] 0.423% | Potency [6] | Potency [7] | activity change, negative = inhibition [10] 3.67% | outcome [12]
8.53%: max response [10, 16]

COc1ccc(NC(=O)N2CCCC3(CCN(C(C)=O)CC3)C2)cc1
18.6%: max response [10, 17]
inactive: Potency [1] > 11.4 µM | activity change, negative = inhibition [2] -2.44% | activity change, negative = inhibition [13] 11.5% | activity, negative = inhibition [3] -0.377% | Potency [5] > 46 µM | Potency [6] | Potency [7] | activation [14] -9.1% | activity change, negative = inhibition [10] 5.88% | outcome [12]
10.9%: max response [10, 16]

COc1ccc(NC(=O)N2CC3(CCNCC3)C2)cc1
inactive: Potency [1] > 11.4 µM | activity change, negative = inhibition [2] 7.88% | activity change, negative = inhibition [13] 6.29% | activity, negative = inhibition [3] -3.83% | Potency [5] > 46 µM | Potency [6] | Potency [7] | activity change, negative = inhibition [10] 5.62% | outcome [12]
23%: max response [10, 17]
12.7%: max response [10, 16]

CC(=O)N1CCC2(CCCN(Cc3cc(C(F)(F)F)cc(C(F)(F)F)c3)C2)CC1
1.79%: max response [10, 16]
9.32%: max response [10, 17]
inactive: Potency [1] > 11.4 µM | activity change, negative = inhibition [2] 7.77% | activity change, negative = inhibition [13] 23.8% | activity, negative = inhibition [3] -2.82% | Potency [5] > 46 µM | Potency [6] | Potency [7] | Potency [15] | activity change, negative = inhibition [10] 4.05% | outcome [12]

Cc1cccc(CNc2cc(-c3cccnc3)ncn2)c1
-22.1%: max response [10, 17]
inactive: Potency [1] > 11.4 µM | activity change, negative = inhibition [2] -15.4% | activity change, negative = inhibition [13] -0.57% | Potency [4] > 46 µM | Potency [5] > 46 µM | Potency [6] | Potency [7] | Potency [8] | activity change, negative = inhibition [10] -14.1% | Potency [11] | outcome [12]
-10.4%: max response [10, 16]

COC(=O)N1CCC2(CCN(C(=O)Nc3cccc(C#N)c3)CC2)CC1
inactive: Potency [1] > 11.4 µM | activity change, negative = inhibition [2] -20.7% | activity change, negative = inhibition [13] 4.12% | activity, negative = inhibition [3] 7.14% | Potency [5] > 46 µM | Potency [6] | Potency [7] | activity change, negative = inhibition [10] -0.883% | outcome [12]
12.6%: max response [10, 16]
14%: max response [10, 17]

O=C(c1cccc(F)c1)N1CCC[C@@]2(CCN(c3ncccn3)C2)C1
15.7%: max response [10, 17]
7.74%: max response [10, 16]
inactive: Potency [1] > 11.4 µM | activity change, negative = inhibition [2] -17.6% | activity change, negative = inhibition [13] 10.1% | activity, negative = inhibition [3] 1.15% | Potency [5] > 46 µM | Potency [6] | Potency [7] | activity change, negative = inhibition [10] 3.33% | outcome [12]

CC(=O)N1CCC2(CC1)CN(Cc1cc(C(F)(F)F)cc(C(F)(F)F)c1)C2
20.4%: max response [10, 16]
27.2%: max response [10, 17]
inactive: Potency [1] > 11.4 µM | activity change, negative = inhibition [2] 2.68% | activity change, negative = inhibition [13] 13.2% | activity, negative = inhibition [3] 11% | Potency [5] > 46 µM | Potency [6] | Potency [7] | activity change, negative = inhibition [10] 4.71% | outcome [12]
